Source: PubChem (The Scripps Research Institute Molecular Screening Center)
This is a sample that favours compounds with a hit; in the whole collection about 5.7% have one here.
DAX1 inh-1 = inhibitors of DAX1 repression of SF-1 activated StAR promoter; HEK293T StAR-luciferase reporter, SF-1/DAX-1 repression relief; inhibition, % at 6.8 µM; 370,000 tested, 1.1% active;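 active = inhibition above the mean over all tested compounds plus 3 SD, cut at about 3.6% in these data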;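 also: 0% = DAX-1 cells with DMSO and 100% = cells lacking DAX-1 with DMSO; higher inhibition means more luminescence from relief of DAX-1 repression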
DAX1 inh-2 = NR0B1 (DAX1) inhibition. inhibition, % at 6.75 µM. 340,000 tested, 0.99% active. HEK293 Gal4-DAX1 luciferase reporter, luminescence. P51843;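 active = inhibition above the mean over all tested compounds plus 3 SD, cut at about 4.2% in these data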;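 also: 0% = DAX1-transfected cells with DMSO and 100% = empty-vector control cells with DMSO; inhibition shows as a rise in luminescence from relieved DAX1 repression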
Target sequence (P51843 207-470 limits assumed): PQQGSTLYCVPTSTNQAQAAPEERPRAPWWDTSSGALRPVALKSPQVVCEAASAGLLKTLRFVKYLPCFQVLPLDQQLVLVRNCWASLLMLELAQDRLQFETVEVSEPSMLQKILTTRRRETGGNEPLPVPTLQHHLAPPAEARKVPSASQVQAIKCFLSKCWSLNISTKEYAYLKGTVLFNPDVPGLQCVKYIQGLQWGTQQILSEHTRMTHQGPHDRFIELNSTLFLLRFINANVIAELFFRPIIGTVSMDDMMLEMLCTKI
hgDAF12 agonist = hgDAF-12 agonism, primary luciferase screen; activation, % at 6.8 µM; 370,000 tested, 1.8% active; HEK293 GAL4-hgDAF12 UAS-luciferase reporter, agonist luminescence; normalized to butyrate control;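 active = activation above a cutoff set at the mean of all screened compounds plus 3 SD, cut at about 10% in these data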;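 also: 0% = DMSO wells and 100% = sodium butyrate wells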
ssDAF-12 act = activators of S. stercoralis DAF-12 nuclear receptor; HEK293 ssDAF-12/GRIP1 lit1-tk-luc reporter, luminescence; % of 3 µM dafachronic acid response; 370,000 tested, 1% active; AID 652126; activation, % at 6.8 µM;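 active = activation above the mean over all tested compounds plus 3 SD, cut at about 0.9% in these data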;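 also: 0% = DMSO-only wells and 100% = 3 µM delta7-dafachronic acid wells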
hcDAF-12 act = activators of H. contortus DAF-12 nuclear receptor; AID 652067; 370,000 tested, 1.4% active; activation, % at 6.8 µM; HEK293 hcDAF-12 lit1-tk-luc reporter, luminescence; 0% DMSO, 100% Δ7-dafachronic acid;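 active = activation above the mean of all tested compounds plus 3 SD, cut at about 5.5% in these data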;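 also: 100% = response to 3 µM Δ7-dafachronic acid high control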
AHR activator = activators of human aryl hydrocarbon receptor | P35869 | AHR-responsive luciferase reporter cells, luminescence | 320,000 tested, 2.5% active | AID 2796 | activation, % at 5 µM; in the data active = activation above about 47%;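 also: 0% = vehicle wells and 100% = reference agonist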
Starred values were filed as active, the others as inactive; x = no result given.

SMILES | DAX1 inh-1 | DAX1 inh-2 | hgDAF12 agonist | ssDAF-12 act | hcDAF-12 act | AHR activator
CCOc1ccc(NC(=O)N2CCc3ccccc3C2)cc1 | 3 | -1 | 6 | 0 | 0 | 67*
Nn1c(SCC(=O)Nc2ccccc2-c2ccccc2)nnc1-c1cc(-c2ccccc2)n[nH]1 | -1 | x | 1 | -1 | 0 | x
CCCSc1nsc(NC(=O)c2cccnc2OCC)n1 | 0 | 5.8* | 5 | 0 | 1 | 2
CC(C)Oc1ccc2c(=O)c(-c3ccccc3)coc2c1 | 8.3* | 1 | 14* | 0 | 3 | -7
CC(CNc1nc2ccc(Cl)cc2n2cnnc12)c1ccccc1 (configuration not stated) | 0 | 5.5* | -2 | -2 | -2 | 7
NC(=O)NC(=O)C(c1ccccc1)N1CCN(S(=O)(=O)c2ccc(Br)s2)CC1 (configuration not stated) | -3 | -1 | 4 | 0 | 0 | -2
CCN(CC)S(=O)(=O)c1ccc(N=Nc2cc(C)cc(Br)c2O)cc1 | 0 | 2 | -1 | -1 | 0 | 8
Cc1ccc(C(N)=O)cc1S(=O)(=O)Nc1cccc(C)c1C | 0 | -1 | -2 | -1 | -2 | 1
O=C(N/N=C/c1ccc[nH]1)c1ccc2c(c1)OCO2 | 0 | 0 | 11* | -1 | 1 | 17
O=C(/C=C/c1ccc2c(c1)OCO2)Nc1nc(-c2ccccc2)cs1 | -3 | -3 | -4 | -2 | -4 | 1
CC(CCN1CCC(C(O)(c2ccccc2)c2ccccc2)CC1)Oc1ccc(C#N)cc1F (configuration not stated) | 0 | x | -3 | -1 | 6.0* | x
O=C(NCc1ccc(Cl)cc1)C1CCCN(c2cnccn2)C1 (configuration not stated) | 0 | -1 | 1 | -1 | -3 | 78*
Cc1ccc(C(=O)Nc2cc(Cl)ccc2-n2cncn2)o1 | 1 | 2 | 1 | 1.2* | 4 | 58*
O=C(Nc1sc2c(c1CN1CCOCC1)CCC2)c1ccc(F)cc1 | 0 | -1 | 3 | -1 | 5.9* | 17
c1ccc(-c2noc(C34CC5CC(CC(C5)C3)C4)n2)nc1 | 1 | 2 | 7 | 0.9* | 6.3* | 8
Cc1nn(-c2ccccc2)c(N)c1-c1ccccc1 | 1 | -1 | 9 | 1.0* | 5 | 3
CC(C)CN(C)C(=O)CCc1nnc(Cc2cccc(C(F)(F)F)c2)o1 | 2 | 3 | 11* | -1 | 2 | 9
COc1ccc(N2C(=O)NC(NS(=O)(=O)c3ccccc3)(C(F)(F)F)C2=O)cc1 (configuration not stated) | 0 | 0 | 1 | -1 | 0 | -2
Cc1ccc(CCN2CC(C(=O)NCCC(C)C)CC2=O)cc1 (configuration not stated) | 0 | -2 | 1 | -1 | -1 | 1
CCCNC(=O)C1(C)CCCN(C(=O)c2cccc(OC(F)(F)F)c2)C1 (configuration not stated) | 0 | x | -1 | -1 | 0 | x
COc1cccc(NC(=O)c2ccccc2Br)c1 | 1 | 2 | 11* | -1 | 1 | 3
COc1ccc(-c2nc(-c3cccc(C)c3)no2)cc1OC | x | 0 | x | x | x | -7
CC(C)(C)C(=O)Nc1ccc(-c2cn3ccsc3n2)cc1 | 4 | -3 | 10 | 1 | 5.9* | -3
O=Nc1c(-c2ccccc2)cc2ccccn12 | -1 | 6.6* | 3 | -1 | -2 | 11
COc1ccc(CN2C(=O)c3cccnc3C2=O)cc1S(=O)(=O)N(C)c1cccc(C)c1 | 0 | 0 | -1 | -1 | -1 | 1
SMILES | DAX1 inh-1 | DAX1 inh-2 | hgDAF12 agonist | ssDAF-12 act | hcDAF-12 act | AHR activator
Cc1cc(C)n(-c2nc3ccccc3nc2Nc2ccc(CC(=O)O)cc2)n1 | -2 | 0 | 0 | -1 | 2 | 9
Cc1ccc(Cl)cc1-c1cc(C(=O)Nc2ccc(F)cc2)[nH]n1 | 4.1* | x | 2 | -1 | -1 | x
Cc1ccc(C(=O)Nc2nc(C)c(C)s2)o1 | 3 | 2 | 13* | -1 | 4 | 22
COc1ccccc1/C=C/C1=NC(=C\C=C/c2ccccc2)/C(=O)O1 | 0 | -1 | 4 | -1 | -1 | 3
NNC(=O)c1nc(Cl)c(Cl)c(N)c1Cl | 0 | -1 | 3 | -1 | 1 | 77*
CCC(=O)c1ccc(OCC(=O)c2ccc3c(c2)NC(=O)CO3)cc1 | 1 | -2 | 3 | -2 | -2 | 4
CC(C)Cn1nc(NS(=O)(=O)c2cccc3nonc23)c2cc3ccccc3nc21 | -1 | 0 | 3 | -1 | 4 | 2
O=C(N/N=C\c1cc2c(cc1Cl)OCO2)c1cccs1 | 3 | 0 | 13* | 0 | 4 | 78*
Cc1ccc(C(=O)N/N=C\c2ccncc2)s1 | 2 | 1 | 0 | -1 | 2 | 55*
COc1ccccc1NC(=S)NNC(=O)c1nn(C)c(C)c1Cl | 0 | 2 | 6 | -1 | 2 | -1
COc1cc2oc3ccccc3c2cc1N(CC(=O)N(C)C)S(=O)(=O)c1ccccc1 | 0 | 0 | -3 | -1 | 0 | 11
O=C(Nc1ccccc1)c1cnc[nH]1 | 0 | 0 | 9 | -1 | 0 | 2
Cc1cc(C(=O)OC(C)C(=O)NC2CCCCC2)c(C)o1 (configuration not stated) | -1 | 0 | 1 | -1 | -1 | 0
CCN(C(=O)COC(=O)CNC(=O)C1CCCCC1)c1ccccc1 | 1 | -1 | 1 | 1.0* | -1 | x
O=Cc1ccc(OCc2ccc3c(c2)OCO3)cc1 | 1 | 2 | 11* | 0 | 3 | 2
CCOc1[nH]n(-c2ccccc2)c(=O)c1C=NCc1cccnc1 | 0 | -1 | -3 | -1 | -1 | 59*
C/C(=N\NC(=O)c1cccc(F)c1)c1cccc(NC(=O)c2ccc(F)cc2)c1 | 1 | 1 | 4 | 0 | 3 | 4
CC(=O)c1cccc(OCc2cc(C(=O)N(C)CCC3CCOCC3)no2)c1 | 2 | 1 | 4 | -1 | 1 | 4
O=C(Nc1ccc(NC(=O)C2CCCCC2)nc1)c1ccccn1 | 0 | 0 | 12* | -1 | -1 | 7
O=C(Nc1ccc2oc(-c3ccncc3)nc2c1)c1cccs1 | -1 | -1 | 1 | -1 | -2 | -9
